# Screening data from PubChem.
# Jurkat NFkB inh: inhibitors of induced NF-kB luciferase reporter, primary screen, TCR NF-kB activation inhibitor project, cell-based, luminescence, uHTS. actives 0.53% (n = 330,000). Jurkat, PMA/ionomycin-induced NF-kB luciferase reporter. inhibition, % at 4 µM; in the data active = inhibition above about 50%
# Beta apoptosis: inhibitors of cytokine-induced beta cell apoptosis, primary screen, luminescence | INS-1E cytokine-induced death, ATP luminescence, 48 h; percent of positive-control rescue, neutral wells zero | protection from apoptosis, % (test concentration not listed) | actives 0.8% (n = 300,000) | AID 435005, 2010;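 active = Every replicate reaches about 75%, or at least half do and their mean reaches it too, limit read from the data; inconclusive = At least half of replicates reach the limit but their mean does not; inactive = Under half of replicates reach the limit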;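 also: 0% = cytokine-treated negative control wells and 100% = positive control rescue; higher means more ATP so stronger rescue from cytokine killing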
# Shn3 inh set2: reduction of Shn3 3'UTR firefly luciferase signal, primary screen, Schnurri-3 inhibitor project, cell-based, Clone20 osteoblasts, set 2. Clone20 osteoblast Shn3 3'UTR firefly luciferase, 24 h. inhibition, % at 12.5 µM. actives 0.52% (n = 360,000);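 active = mean inhibition of at least 75% with every replicate also reaching 75%; inconclusive = mean inhibition at least 75% but some replicate below; inactive = mean inhibition below 75%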;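 also: 0% = median of neutral control wells and 100% = pilot-screen positive control compound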
# Calb FLC: C. albicans growth inhibition with fluconazole, primary screen, CaCi-2 strain, Alamar Blue fluorescence | C. albicans CaCi-2 (fluconazole-resistant clinical isolate) + fluconazole, 48 h | growth inhibition, % (concentration not given with the values) | AID 1979, 2009 | actives 0.57% (n = 300,000);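 active = growth inhibition above about 58% in most replicates, limit read from the data, passing the limit was not always enough; inconclusive = exactly half the replicates above a set limit; inactive = most replicates below a set limit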;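 also: all wells also contain fluconazole at 8 µg/ml as a sub-toxic cotreatment; 0% = median of DMSO wells and 100% = median of geldanamycin control wells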
# 697 NFkB inh: inhibitors of PMA/ionomycin-induced NF-kB reporter, 697 cells, primary screen, B-cell NF-kB inhibitor project, cell-based, luminescence, uHTS. 697 B-cell NF-kB luciferase reporter, 16 h. inhibition, % at 4 µM. actives 0.33% (n = 330,000). AID 435022, 2010; in the data active = inhibition above about 35%
# Active calls of the source: *; ? = inconclusive; . = no result given. Most compounds without a hit are left out; they make up all but 2% or so of the library.
SMILES,Jurkat NFkB inh,Beta apoptosis,Shn3 inh set2,Calb FLC,697 NFkB inh
CN(C)CCCNc1cc(C(C)(C)C)nc2c(-c3ccc(Cl)cc3)cnn12,49,21,-43,95*,2
Cc1cccc(NC(=O)Cn2cc(C(=O)C3CC3)c3ccccc32)c1C,15,18,87*,0,8
CCCCN(C(=O)c1ccc(S(=O)(=O)N2CCCCC2)cc1)C1CCS(=O)(=O)C1 (configuration not stated),-2,.,8,24,-7
CCC(CC)C(=O)N(C)c1c(C)nc2c(OCC(=O)C(C)(C)C)cccn12,.,.,-12,.,.
CCOC(=O)C1=CN(Cc2ccco2)S(=O)(=O)N(C)C1CC (configuration not stated),.,.,19,.,17
COc1ccccc1-c1cc(C(=O)NC2CCN(C)CC2)c2ccc(Cl)c(C)c2n1,44,112*,20,3,20
O=C(c1ccc(-c2ccccc2)cc1)c1ccccc1C(=O)N1CCOCC1,0,0,-13,0,9
CC1CCCC(NC(=O)COC(=O)c2ccc3ncsc3c2)C1C (configuration not stated),-6,-3,-2,.,-6
Cc1cc(=O)oc2cc(OCC(=O)N/N=C/c3ccccc3O)ccc12,2,1,3,1,12
C[C@H]1CCCCO[C@@H](CN(C)C(=O)NC2CCCCC2)[C@@H](C)CN([C@@H](C)CO)C(=O)c2cc(NC(=O)Cc3ccccc3)ccc2O1,.,.,14,.,.
O=C(CCCCCCCCCCC(=O)NCc1cccnc1)NCc1cccnc1,-3,112*,45,5,20
Cc1ccc(SCCC(=O)N(C)CC(=O)Nc2c(C)cccc2C)cc1,18,1,-13,1,-8
Cc1cc(Sc2nc(N)ncc2[N+](=O)[O-])ncn1,14,-13,59,105*,-3
O=C1C(=C(I)I)c2ccccc2-c2ccccc21,.,.,98*,.,.
COc1cc2sc(-c3ccccc3OC)c(-c3ccc(OCCN4CCCCC4)cc3)c2cc1OC,-1,124*,-11,.,-2
O=C(O)c1cnc(-c2ccccc2)nc1Sc1cccc(Cl)c1,-23,0,9,63,-1
CCn1c(CN2CCCCCC2=O)nnc1SCc1cnc(-c2ccccc2)s1,-15,4,-10,78*,-15
Cc1ccc(NS(=O)(=O)c2ccc(CCC(=O)NCCO)cc2)cc1,-9,4,-7,112*,0
Cc1cccn2c(=O)nc(SCC(=O)N3CCCC3)nc12,7,.,-33,-9,10
CCOC(=O)c1nc(NNC(=O)c2ccc([N+](=O)[O-])cc2)sc1C,-8,103*,31,116*,8
Cc1nn(-c2ccccc2)c(C)c1C(=O)OC(C)C(=O)NC1CCCCC1 (configuration not stated),11,-5,83*,.,-14
Cc1ccc(-c2nn(-c3ccccc3)cc2/C=N/NC(=O)c2ccc(Br)o2)cc1,-60,136*,25,-4,-73
CCOC(=O)C1CCCN(c2cc(C)nc3cc(-c4ccc(F)cc4)nn23)C1 (configuration not stated),7,-2,-15,104*,-25
O=C(NCCCSc1ccccc1)c1cc(Br)ccc1O,2,-10,-4,-3,9
CCOC(=O)C1=C(COC(=O)Cc2ccc(Cl)cc2)NC(=O)NC1C (configuration not stated),6,-4,0,.,-1
SMILES,Jurkat NFkB inh,Beta apoptosis,Shn3 inh set2,Calb FLC,697 NFkB inh
Cc1ccc(-c2nnc3c(C(F)(F)F)nc4ccccc4n23)cc1,9,4,5,37,-5
NC1=NC[C@H](Cc2ccccc2)N1CCCCC1CCCCC1,3,112*,64,105*,-42
CCOC(=O)C(=NC1CCS(=O)(=O)C1)NNc1ccc(Br)cc1 (configuration not stated),12,-1,-18,112*,4
COc1ccc(N2CC(C(=O)N3CCN(c4ccccc4)CC3)CC2=O)cc1 (configuration not stated),7,-1,1,4,-8
O=C(c1cccs1)N1CCc2c([nH]c3ccccc23)C1c1ccccn1 (configuration not stated),6,-7,-10,-1,17
O=C(O)c1cccc(N/N=C/c2sc(N3CCOCC3)nc2-c2ccccc2)c1,7,4,-29,-2,-41
O=C(O)Cc1ccc(NC(=O)Cc2ccc3ccccc3c2)cc1,0,.,-8,2,-91
O=C(c1ccco1)N1CCN(c2nc(-c3ccc(F)cc3)cs2)CC1,-4,1,-10,-6,4
Cc1oc(-c2cccs2)nc1CN1CCN(CCC(C)C)C(CCO)C1 (configuration not stated),1,0,-5,0,8
CC1CN(C(=S)Nc2cccc(Cl)c2)CC(C)O1 (configuration not stated),1,.,-31,-11,-14
O=C(Oc1c(Cl)cc(Cl)c2cccnc12)c1cccs1,5,75*,18,108*,-10
C[C@@H]1CN([C@H](C)CO)C(=O)CCCn2cc(nn2)CO[C@H]1CN(C)C(=O)c1ccccc1,.,.,-7,.,.
COc1ccccc1-n1c(=O)oc2ccc(Cl)cc2c1=O,-1,104*,1,.,7
CCCC1C(c2ccco2)NC(c2ccco2)CC1(C)O (configuration not stated),8,-1,-5,89*,12
COc1cc(/C=C2\SC(=Nc3ccc(Cl)c(C(=O)O)c3)NC2=O)c(Br)c(Br)c1O,-14,.,-4,-2,-12
C#CCOCCOCCOCCNc1nc(N2CCN(C(=O)CCCCCCCCCCNC(=O)[C@H](CCCCN)n3cc(C)nn3)CC2)nc(N2CCN(C(=O)CCCCCCCCCCNC(=O)[C@@H]([C@H](C)CC)n3cc(CCCCCN)nn3)CC2)n1,9,94*,77,.,-25
O=C(O)c1ccc(NC2=C(Cl)C(=O)c3ccccc3C2=O)cc1,-1,14,95*,-19,-5
Cn1nc(C(C)(C)C)cc1C(=O)NCc1ccc2c(c1)OCO2,40,117*,90*,-13,5
CC(C)(C)c1ccc(-n2nc(C#N)c(Cl)cc2=O)cc1,40,.,98*,86*,13
Cc1ccc2nc(NC(=O)c3ccccn3)sc2c1,34,79*,55,-33,-126
O=C1CSc2ccc(S(=O)(=O)CCC(=O)NC3CCCCC3)cc2N1,2,-1,-1,-1,10
Cn1nnnc1SC1CC(=O)N(c2ccccc2)C1=O (configuration not stated),-2,1,-1,-22,2
Cc1cc[n+](C2=C([O-])c3ccccc3C(=O)/C2=N\S(=O)(=O)c2cccs2)cc1C,6,-6,1,55,-7
O=C1C(C2=NC(c3ccccn3)C3C(=O)N(c4ccc(OC(F)(F)F)cc4)C(=O)C23)=C(O)c2ccccc21 (configuration not stated),11,81*,77,-1,18
CCOC(=O)c1cc2c(=O)n3ccccc3nc2n(CCOC)c1=NC(=O)c1ccncc1,-14,-5,-21,114*,-12
